# In PubChem BioAssay (NCATS):
# Results filed as inconclusive are left out. Where a call stands in place of a potency, no number is given. Active and inactive are the calls of the source. Calls come from the whole dose curve; as a rule, active = well fitted inhibition curve with a large enough effect; inconclusive = small, poorly fitted or top-dose-only effect; inactive = no such curve, though single readings can be large or run the other way.
# Test system: Zika virus NS2B-NS3 protease (linked construct)
# Assay: Primary screen NINDS Rhodamine qHTS for Zika virus inhibitors (AID 1347160); note: nearly all actives have a fitted effect of over 55% in size
# Conditions: purified NS2B-NS3 protease, Rhodamine110 substrate fluorescence; series mostly up to 33.1 µM
# In short: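 Single-chain NS2B-NS3 protease, 25 nM, pH 8.0; compounds preincubated 15 min. Activity: Rhodamine110 release from 1.5 microM substrate over 15 min, room temperature, data fitted to 4-parameter Hill.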
row,Structure (SMILES),Potency
1,CC(=O)C1CCC(=O)N1Cc1ccccc1 (configuration not stated),inactive
2,COc1cc(O)cc(C)c1C(=O)O[C@H]1[C@@H](O)[C@@H](n2ccc(=O)[nH]c2=O)O[C@@H]1CO,inactive
3,C/C=C1/CC2C(=O)Nc3cc(O)c(OC)cc3C(=O)N2C1 (configuration not stated),inactive
4,CCCNCCOc1ccc(NC(=O)c2c[nH]c3c2C(=O)CCC3)cc1F,inactive
5,O=C(O)c1ccncc1Nc1nn(CCN2CCC(F)(F)CC2)c2ccc(F)cc12,inactive
6,COC(=O)C1=CO[C@@H](O[C@@H]2O[C@H](CO)[C@@H](O)[C@H](O)[C@H]2O)[C@@H]2C(C)CC(=O)[C@]12O (some centres not stated),inactive
7,COC(=O)C(CC1(O)c2ccccc2N2C(=O)C(C)(C)N(O)C21)n1cnc2ccccc2c1=O (configuration not stated),inactive
